Peg3 promoter – reduces Peg3 promoter-driven luciferase expression in HeLa; inhibition, % at 20 µM; AID 588405; HeLa PEG-Prom luciferase reporter, luminescence, overnight; 360,000 tested, 1.7% active;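 active = inhibition of at least 50% at 20 µM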
Shn3 inh set2 – Schnurri-3 reporter inhibition in Clone20 osteoblasts. 360,000 tested, 0.52% active. inhibition, % at 12.5 µM. Clone20 osteoblast Shn3 3'UTR firefly luciferase, 24 h. AID 588674;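 active = mean inhibition of at least 75% with every replicate also reaching 75%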;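 note: 0% = median of neutral control wells and 100% = pilot-screen positive control compound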
HIF-2a block – blocks HIF-2a reporter activity; 360,000 tested, 0.72% active; inhibition, % at 18.8 µM; 786-0 RCC cells HIF-2a reporter, luciferase luminescence, overnight;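 active = inhibition of the luminescence signal of 40% or more relative to plate controls, in a single-dose primary screen at 18.75 µM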
MITF TRPM1 inh – inhibitors of MITF-driven TRPM1 promoter in melanoma cells; AID 488899; inhibition, % at 12.5 µM; 330,000 tested, 0.83% active; SK-MEL-5 TRPM1 promoter luciferase, 24 h;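 active = mean inhibition across replicates of 60% or more, whatever share of single replicates reaches that level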
KKLEB tox – reduces viability of KKLEB cystic fibrosis airway cells. KKLEB CF airway cells viability, ATPlite luminescence, overnight; hits give low values; cells stimulated with P. aeruginosa culture filtrate. activity change (cytotoxicity), % at 5 µM. 360,000 tested, 0.36% active. AID 602141;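 active = corrected activity change at or below -50% at 5 µM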
CF NFkB inh – inhibitors of cystic fibrosis induced NF-kB; 360,000 tested, 0.86% active; AID 588850; KKLEB NF-kB-GFP reporter, PAF-induced, GFP fluorescence overnight; inhibition, % at 5 µM;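 active = at least 50% inhibition at 5 µM, scaled per plate between neutral and stimulator controls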;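 note: PAF is a Pseudomonas aeruginosa culture filtrate used as stimulus; plate controls were PAF-stimulated DMSO wells for no effect and unstimulated DMSO wells for full effect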
* marks the source's active call; other numbers are inactive results. Shown are actives, neighbours in structure and some others; about 2.8% of the full set was active somewhere.

What do the screens show for `CC(=O)OC[C@@H]1CN(Cc2ccccc2)C[C@H](n2cnc3c(NC4CC4)ncnc32)O1`?
Peg3 promoter: 9; Shn3 inh set2: 0; HIF-2a block: 17; KKLEB tox: 12; CF NFkB inh: -1

How did c1ccc(-c2nn(-c3ccccc3)[n+](-c3ccccc3)n2)cc1 do in these assays?
Peg3 promoter: 7; Shn3 inh set2: 37; HIF-2a block: -16; MITF TRPM1 inh: 62*; KKLEB tox: -8; CF NFkB inh: 2

Results for O=C1NC(c2ccc(Br)cc2)Oc2ccccc21 (configuration not stated) ?
Peg3 promoter: -12; Shn3 inh set2: 0; HIF-2a block: -6; MITF TRPM1 inh: -1; KKLEB tox: 4; CF NFkB inh: 8

Results for Cc1cccc(NC(=O)CSc2cc(C(=O)c3nccn3C)c3ccccc3n2)c1 ?
Peg3 promoter: 19; Shn3 inh set2: 59; HIF-2a block: -11; MITF TRPM1 inh: 13; KKLEB tox: -54*; CF NFkB inh: 40

What do the screens show for `CCn1cc(CN2CCC(n3nccc3NC(=O)c3ccccc3C)CC2)c(C)n1`?
Peg3 promoter: 8; Shn3 inh set2: -5; HIF-2a block: 11; MITF TRPM1 inh: 2; KKLEB tox: -8; CF NFkB inh: -6

What do the screens show for `O=C(CCCC(=O)Nc1ccc(Br)cc1)N/N=C/c1ccccc1`?
Peg3 promoter: -6; Shn3 inh set2: 10; HIF-2a block: -17; MITF TRPM1 inh: -3; KKLEB tox: -10; CF NFkB inh: 22

Results for Cc1ccc2c(c1)cc1c(=O)n(CC(=O)NCCN3CCCC3)nc(C)n12 ?
Peg3 promoter: -20; Shn3 inh set2: -15; HIF-2a block: -9; MITF TRPM1 inh: -6; KKLEB tox: -4; CF NFkB inh: -6

How did Cc1cc(Nc2cc(Cl)nc(Sc3ccc(NC(=O)C4CC4)cc3)n2)n[nH]1 do in these assays?
Peg3 promoter: 39; Shn3 inh set2: 64; HIF-2a block: 33; MITF TRPM1 inh: 3; KKLEB tox: -17; CF NFkB inh: 7

Results for O=C(N/N=C/c1ccc(O)cc1)c1[nH]c2ccc(Br)cc2c1-c1ccccc1 ?
Peg3 promoter: 32; Shn3 inh set2: -9; HIF-2a block: 18; MITF TRPM1 inh: 63*; KKLEB tox: -27; CF NFkB inh: 58*

What do the screens show for `COc1cc(NC(=O)CN2C(=O)CN(C)C2=O)c(C)cc1[N+](=O)[O-]`?
Peg3 promoter: 10; Shn3 inh set2: 10; HIF-2a block: 6; MITF TRPM1 inh: 13; KKLEB tox: -5; CF NFkB inh: -8

What do the screens show for `Nc1ccc(N=Nc2ccccc2)c2cccnc12`?
Peg3 promoter: -197; Shn3 inh set2: -32; HIF-2a block: -230; MITF TRPM1 inh: -44; KKLEB tox: -6; CF NFkB inh: 23

Results for CCc1nnc(NC(=O)c2cccc(C(=O)Nc3nnc(CC)s3)n2)s1 ?
Peg3 promoter: 36; Shn3 inh set2: 88*; HIF-2a block: -4; MITF TRPM1 inh: 56; KKLEB tox: 33; CF NFkB inh: 4

Results for Cc1c(N=Nc2c(-c3ccc([N+](=O)[O-])cc3)[nH]n(C(N)=S)c2=O)cccc1[N+](=O)[O-] ?
Peg3 promoter: 16; Shn3 inh set2: 16; HIF-2a block: 4; MITF TRPM1 inh: 62*; KKLEB tox: -46; CF NFkB inh: 26

How did CC(=O)OCC(=O)C1(O)CCC2C3CC(F)C4=CC(=O)CCC4(C)C3C(O)CC21C (configuration not stated) do in these assays?
Peg3 promoter: -9; Shn3 inh set2: 10; HIF-2a block: 17; MITF TRPM1 inh: -19; KKLEB tox: 13; CF NFkB inh: 76*

Results for COc1cc(N2CCCC2)c(OC)cc1/C=C(/C#N)c1ccc(Br)cc1 ?
Peg3 promoter: 53*; Shn3 inh set2: -12; HIF-2a block: 1; MITF TRPM1 inh: -12; KKLEB tox: -3; CF NFkB inh: -60

How did COc1ccc(CN2CCC(C(=O)Nc3ccc(Oc4cccnc4)cc3)CC2)c(C)c1C do in these assays?
Peg3 promoter: 6; Shn3 inh set2: 86*; HIF-2a block: 20; MITF TRPM1 inh: 27; KKLEB tox: -10; CF NFkB inh: 17

How did Cc1ccnc2c1ccc1c(C)ccnc12 do in these assays?
Peg3 promoter: -8; Shn3 inh set2: 90*; HIF-2a block: -161; MITF TRPM1 inh: 77*; KKLEB tox: -9; CF NFkB inh: 22

What do the screens show for `CSc1ccccc1NC(=O)COc1ccc(Cl)cc1Cl`?
Peg3 promoter: -103; Shn3 inh set2: -15; HIF-2a block: -186; MITF TRPM1 inh: -17; KKLEB tox: 2; CF NFkB inh: -1

How did Cc1cccn2c(=O)c(C=O)c(Nc3ccccc3)nc12 do in these assays?
Peg3 promoter: 7; Shn3 inh set2: 2; HIF-2a block: 14; MITF TRPM1 inh: -16; KKLEB tox: 1; CF NFkB inh: -42

Results for CCN1C/C(=C/c2cccc([N+](=O)[O-])c2)C(=O)/C(=C/c2cccc([N+](=O)[O-])c2)C1 ?
Peg3 promoter: 104*; Shn3 inh set2: 99*; HIF-2a block: 97*; MITF TRPM1 inh: 92*; KKLEB tox: -40; CF NFkB inh: 102*

How did COc1ccccc1CNc1nc(NC(C)C)nc2cc(-c3ccccc3)sc12 do in these assays?
Peg3 promoter: 75*; Shn3 inh set2: 19; HIF-2a block: -18; KKLEB tox: 4; CF NFkB inh: 13

How did Cc1nc2sccn2c(=O)c1S(=O)(=O)NCC(C)c1ccccc1 (configuration not stated) do in these assays?
Peg3 promoter: 23; Shn3 inh set2: 7; HIF-2a block: 1; KKLEB tox: 0; CF NFkB inh: 5

What do the screens show for `O=Cc1ccc(Sc2nnc(-c3ccccc3)o2)c([N+](=O)[O-])c1`?
Peg3 promoter: 11; Shn3 inh set2: -11; HIF-2a block: 16; MITF TRPM1 inh: -17; KKLEB tox: 8; CF NFkB inh: 8

What do the screens show for `COc1cccc(CNCCSc2nnnn2C)c1`?
Peg3 promoter: -9; Shn3 inh set2: -28; HIF-2a block: 18; MITF TRPM1 inh: -6; KKLEB tox: -6; CF NFkB inh: 11

How did CCOc1ccc(NC(=O)CC2C(=O)N(c3ccc(OCC)cc3)C(=S)N2C2CC2)cc1 (configuration not stated) do in these assays?
Peg3 promoter: 3; Shn3 inh set2: -7; HIF-2a block: 4; MITF TRPM1 inh: 4; KKLEB tox: -2; CF NFkB inh: 0

Results for COc1ccccc1N(CC(=O)NCCSCc1cccc(C)c1)S(=O)(=O)c1ccccc1 ?
Peg3 promoter: 61*; Shn3 inh set2: 22; HIF-2a block: 29; MITF TRPM1 inh: 13; KKLEB tox: -22; CF NFkB inh: 34

Results for COCCCN1C(=O)C(CC(=O)NC2CCCCC2)CC(C(=O)N2CCOCC2)=C1C (configuration not stated) ?
Peg3 promoter: -5; Shn3 inh set2: -13; HIF-2a block: 6; KKLEB tox: 1; CF NFkB inh: 2

Screens as filed in PubChem.
